Data as given in PubChem BioAssay (NCI).
About 83,000 compounds went through this panel and 20% of them were active in at least one assay; those are over-represented in the sample as a whole.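 Assay: single dose, 48 h. Readout: percent growth (0 = no net growth; negative = cell death). Active: <10.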 Calls of active or inactive are those of the source.

Columns and labels:
Assay in all cases: NCI-60 one-dose screen, 48 h (100 = growth as untreated, 0 = no growth, -100 = all killed)
RPMI-8226 leukemia = system: RPMI-8226 leukemia
OVCAR-8 ovarian = system: OVCAR-8 ovarian
OVCAR-5 ovarian = system: OVCAR-5 ovarian
OVCAR-4 ovarian = system: OVCAR-4 ovarian
SK-OV-3 ovarian = system: SK-OV-3 ovarian
IGROV1 ovarian = system: IGROV1 ovarian
OVCAR-3 ovarian = system: OVCAR-3 ovarian
HS 578T breast = system: HS 578T breast
NCI/ADR-RES ovarian = system: NCI/ADR-RES ovarian
T-47D breast = system: T-47D breast
BT-549 breast = system: BT-549 breast
MDA-MB-435 melanoma = system: MDA-MB-435 melanoma
SW-620 colon = system: SW-620 colon
MCF7 breast = system: MCF7 breast
HCT-116 colon = system: HCT-116 colon
HCC-2998 colon = system: HCC-2998 colon
KM12 colon = system: KM12 colon
MDA-MB-468 breast = system: MDA-MB-468 breast
SR leukemia = details: 10 µM unless noted

Measured: growth

CC/C(=C(\c1ccc(O)cc1)c1ccc(OCCN(C)C(=O)COCCNC(=O)Cc2ccc3c(c2)CN([C@@H]2CCC(=O)NC2=O)C3=O)cc1)c1ccccc1
active: IGROV1 ovarian; 10 µM 9.45% | HS 578T breast; 10 µM 7.64% | T-47D breast; 10 µM 7.16% | BT-549 breast; 1 µM -25.9% | BT-549 breast; 10 µM -22.3% | MDA-MB-468 breast; 1 µM -11.7% | MDA-MB-468 breast; 10 µM -28.3%
inactive: RPMI-8226 leukemia; 1 µM 83.7% | RPMI-8226 leukemia; 10 µM 51.8% | OVCAR-8 ovarian; 1 µM 67.7% | OVCAR-8 ovarian; 10 µM 15.1% | OVCAR-5 ovarian; 1 µM 94.7% | OVCAR-5 ovarian; 10 µM 65.5% | OVCAR-4 ovarian; 1 µM 91.3% | OVCAR-4 ovarian; 10 µM 38.7% | SK-OV-3 ovarian; 1 µM 81% | SK-OV-3 ovarian; 10 µM 57.8% | IGROV1 ovarian; 1 µM 38.5% | OVCAR-3 ovarian; 1 µM 85.9% | OVCAR-3 ovarian; 10 µM 54.8% | HS 578T breast; 1 µM 48.7% | NCI/ADR-RES ovarian; 1 µM 105% | NCI/ADR-RES ovarian; 10 µM 98.7% | T-47D breast; 1 µM 15.5% | MDA-MB-435 melanoma; 1 µM 97% | MDA-MB-435 melanoma; 10 µM 59.2% | SW-620 colon; 1 µM 57.5% | SW-620 colon; 10 µM 23.8% | MCF7 breast; 1 µM 33.4% | MCF7 breast; 10 µM 20% | HCT-116 colon; 1 µM 94.2% | HCT-116 colon; 10 µM 99.6% | HCC-2998 colon; 1 µM 64.5% | HCC-2998 colon; 10 µM 30.2% | KM12 colon; 1 µM 94.3% | KM12 colon; 10 µM 47.5%

CC/C(=C(/c1ccc(O)cc1)c1ccc(OCCN(C)C(=O)COCCOCCNC(=O)Cc2ccc3c(c2)CN([C@@H]2CCC(=O)NC2=O)C3=O)cc1)c1ccccc1
inactive: RPMI-8226 leukemia; 1 µM 90.3% | RPMI-8226 leukemia; 10 µM 72% | OVCAR-8 ovarian; 1 µM 93.9% | OVCAR-8 ovarian; 10 µM 21.9% | OVCAR-5 ovarian; 1 µM 95.3% | OVCAR-5 ovarian; 10 µM 86.6% | OVCAR-4 ovarian; 1 µM 101% | OVCAR-4 ovarian; 10 µM 59.2% | SK-OV-3 ovarian; 1 µM 86.1% | SK-OV-3 ovarian; 10 µM 71.6% | IGROV1 ovarian; 1 µM 50% | IGROV1 ovarian; 10 µM 17.8% | OVCAR-3 ovarian; 1 µM 95.6% | OVCAR-3 ovarian; 10 µM 61.3% | HS 578T breast; 1 µM 64.8% | HS 578T breast; 10 µM 19.1% | NCI/ADR-RES ovarian; 1 µM 103% | NCI/ADR-RES ovarian; 10 µM 107% | T-47D breast; 1 µM 19.2% | MDA-MB-435 melanoma; 1 µM 107% | MDA-MB-435 melanoma; 10 µM 73.6% | SW-620 colon; 1 µM 84.2% | SW-620 colon; 10 µM 29.6% | MCF7 breast; 1 µM 36.1% | MCF7 breast; 10 µM 19.6% | HCT-116 colon; 1 µM 96.4% | HCT-116 colon; 10 µM 101% | HCC-2998 colon; 1 µM 97.3% | HCC-2998 colon; 10 µM 48.9%
active: T-47D breast; 10 µM 6.14% | BT-549 breast; 1 µM -20.3% | BT-549 breast; 10 µM -26% | MDA-MB-468 breast; 1 µM 1.33% | MDA-MB-468 breast; 10 µM -15.7%

Nc1nnc(CS(=O)(=O)c2ccccc2)s1
inactive: SR leukemia 108% | RPMI-8226 leukemia; 10 µM unless noted 103% | OVCAR-8 ovarian; 10 µM unless noted 97.4% | OVCAR-5 ovarian; 10 µM unless noted 109% | OVCAR-4 ovarian; 10 µM unless noted 121% | SK-OV-3 ovarian; 10 µM unless noted 104% | IGROV1 ovarian; 10 µM unless noted 101% | OVCAR-3 ovarian; 10 µM unless noted 104% | HS 578T breast; 10 µM unless noted 86% | NCI/ADR-RES ovarian; 10 µM unless noted 104% | T-47D breast; 10 µM unless noted 102% | MDA-MB-435 melanoma; 10 µM unless noted 113% | SW-620 colon; 10 µM unless noted 108% | MCF7 breast; 10 µM unless noted 101% | HCT-116 colon; 10 µM unless noted 107% | HCC-2998 colon; 10 µM unless noted 103% | KM12 colon; 10 µM unless noted 101% | MDA-MB-468 breast; 10 µM unless noted 111%

Cc1ccc(O)cc1Nc1nc(SCCN2CCOCC2)nc2c1cnn2CC(Cl)c1ccc(Br)cc1 (centres undefined)
inactive: RPMI-8226 leukemia; 10 µM unless noted 16.8% | OVCAR-8 ovarian; 10 µM unless noted 20.7% | OVCAR-5 ovarian; 10 µM unless noted 18.8% | OVCAR-4 ovarian; 10 µM unless noted 32.3% | SK-OV-3 ovarian; 10 µM unless noted 43.9% | OVCAR-3 ovarian; 10 µM unless noted 26.5% | MDA-MB-435 melanoma; 10 µM unless noted 12.6% | SW-620 colon; 10 µM unless noted 32.9% | KM12 colon; 10 µM unless noted 17%
active: SR leukemia -29.4% | IGROV1 ovarian; 10 µM unless noted -1.66% | HS 578T breast; 10 µM unless noted -25.8% | NCI/ADR-RES ovarian; 10 µM unless noted 7.37% | T-47D breast; 10 µM unless noted -2.49% | MCF7 breast; 10 µM unless noted 5.88% | HCT-116 colon; 10 µM unless noted 2.84% | HCC-2998 colon; 10 µM unless noted 1.63% | MDA-MB-468 breast; 10 µM unless noted -55.7%

O=C1NC(=NC23CC4CC(CC(C4)C2)C3)N/C1=C\c1ccc2ncccc2c1
active: RPMI-8226 leukemia; 10 µM unless noted -31.1% | OVCAR-8 ovarian; 10 µM unless noted 5.28% | OVCAR-4 ovarian; 10 µM unless noted -14.4% | SK-OV-3 ovarian; 10 µM unless noted -57.4% | IGROV1 ovarian; 10 µM unless noted 8.97% | OVCAR-3 ovarian; 10 µM unless noted -55.3% | HS 578T breast; 10 µM unless noted -15.3% | NCI/ADR-RES ovarian; 10 µM unless noted -28.7% | MDA-MB-435 melanoma; 10 µM unless noted -22.6% | SW-620 colon; 10 µM unless noted 1.21% | MCF7 breast; 10 µM unless noted -11.4% | HCT-116 colon; 10 µM unless noted 3.24%
inactive: OVCAR-5 ovarian; 10 µM unless noted 45.7% | T-47D breast; 10 µM unless noted 22.5% | BT-549 breast; 10 µM unless noted 16.2% | HCC-2998 colon; 10 µM unless noted 22.7% | KM12 colon; 10 µM unless noted 24.3% | MDA-MB-468 breast; 10 µM unless noted 19.4%
